Experimental data taken from PubChem BioAssay.

Target: Torsin-1A-interacting protein 1 (Homo sapiens) (UniProt Q5JTV8)
Assay: compound microarray binding of lysate hLAP1 – cell lysate, small-molecule microarray, COS7 lysate, 635/667 nm fluorescence, primary screen (AID 1116)
Settings: 635 nm fluorescence, higher = more signal

Sequence of Torsin-1A-interacting protein 1 (Homo sapiens) (Q5JTV8 whole entry, looked up): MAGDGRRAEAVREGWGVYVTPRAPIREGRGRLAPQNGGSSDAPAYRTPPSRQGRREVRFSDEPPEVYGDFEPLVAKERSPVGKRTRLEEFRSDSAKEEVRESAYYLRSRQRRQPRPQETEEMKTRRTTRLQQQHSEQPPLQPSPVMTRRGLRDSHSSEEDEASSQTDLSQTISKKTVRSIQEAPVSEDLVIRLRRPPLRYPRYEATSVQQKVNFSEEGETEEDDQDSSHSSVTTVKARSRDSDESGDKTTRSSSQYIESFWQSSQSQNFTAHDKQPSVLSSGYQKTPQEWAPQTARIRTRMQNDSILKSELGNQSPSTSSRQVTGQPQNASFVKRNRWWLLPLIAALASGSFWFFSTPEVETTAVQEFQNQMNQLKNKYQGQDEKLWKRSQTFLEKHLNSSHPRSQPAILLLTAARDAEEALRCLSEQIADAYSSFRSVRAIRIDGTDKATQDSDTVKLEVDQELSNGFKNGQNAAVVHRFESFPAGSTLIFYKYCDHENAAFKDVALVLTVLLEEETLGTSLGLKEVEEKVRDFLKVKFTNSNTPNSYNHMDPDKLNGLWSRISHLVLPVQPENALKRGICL

Row | SMILES | composite z-score
1 | NCCCCCCNC(=O)[C@@H]1C[C@@H]2C(=O)N[C@@H](CCCCN)C(=O)N2[C@@H]1c1ccc(O)cc1 | 1.66
2 | CC1CC/C=C\[C@H]2OC34C=CCN(C(C)(C)C)C(=O)[C@H]3N(CCCCCO)C(=O)[C@@H]4C2C(=O)O1 (stereo partly drawn) | -0.348
3 | Cc1ccc(F)cc1S(=O)(=O)N[C@@H]1CCN(Cc2ccc(Br)cc2)C1 | 0.418
4 | COC(=O)[C@@]1(Cc2ccc(OC)cc2)[C@H]2c3cc(C(=O)N4CCCC4)n(CCO)c3C[C@H]2CN1C(=O)c1ccccc1 | 1.47
5 | CCOC(=O)C[C@H]1[C@H](OC(=O)c2ccccc2-c2ccccc2)[C@@H](NC(=O)c2ccc3ccccc3c2)c2cc(OCCCO)ccc2N1C(=O)c1ccccc1 | 0.228
6 | CCCC1(C(=O)OC)C=C2C(=C(C)C(=O)C2C)CN1 (stereo not drawn) | 0.635
7 | O=C1C2C=CC(C(O)C3CC=CCC3)N(Nc3ccccc3)C2C(=O)N1c1ccccc1 (stereo not drawn) | 0.946
8 | CC(C)N1C(=O)C[C@@](C(=O)NC2CC2)(c2ccc([N+](=O)[O-])cc2)[C@H]1c1ccc(CO)cc1 | -0.315
9 | C=C(C(=O)CC[C@H](OC(=O)c1ccccc1-c1ccccc1C(=O)O)c1cccc(OCCO)c1)C(C)C | -0.126
10 | COC(=O)c1c(CC[C@@H](CO)NC(=O)N[C@@H](C)Cn2cc(-c3ccccn3)nn2)oc(C(C)=O)c1C(=O)OC | 0.237
11 | COCC(=C=CC[C@H](O)c1ccc(CO)o1)CCO | -0.0673
12 | COCC(=C=CC[C@H](O)c1ccc(OCCO)cc1)CCO | 1.6
13 | COc1cc(NN2C(C(O)c3ccco3)C=CC3C(=O)N(C)C(=O)C32)cc(OC)c1OC (stereo not drawn) | 0.447
